Sampled rows, rich in hits. Any-hit rate of the full collection: about 7.5%.
FLuc modulator: counter-screen for miR-21 project: firefly luciferase inhibitors or activators; Potency, µM (titrated, usually from 57.5 µM), inactives show at the highest dose activity change, negative = inhibition, hits mostly inhibitors; P08659; hit rate 6.9% among 360,000; purified FLuc, Km substrates, luminescence inhibition;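 further: plate controls were vehicle for no effect and reference inhibitor for full effect; nearly all actives have a fitted effect of over 55% in size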
Target sequence (P08659 whole entry, looked up): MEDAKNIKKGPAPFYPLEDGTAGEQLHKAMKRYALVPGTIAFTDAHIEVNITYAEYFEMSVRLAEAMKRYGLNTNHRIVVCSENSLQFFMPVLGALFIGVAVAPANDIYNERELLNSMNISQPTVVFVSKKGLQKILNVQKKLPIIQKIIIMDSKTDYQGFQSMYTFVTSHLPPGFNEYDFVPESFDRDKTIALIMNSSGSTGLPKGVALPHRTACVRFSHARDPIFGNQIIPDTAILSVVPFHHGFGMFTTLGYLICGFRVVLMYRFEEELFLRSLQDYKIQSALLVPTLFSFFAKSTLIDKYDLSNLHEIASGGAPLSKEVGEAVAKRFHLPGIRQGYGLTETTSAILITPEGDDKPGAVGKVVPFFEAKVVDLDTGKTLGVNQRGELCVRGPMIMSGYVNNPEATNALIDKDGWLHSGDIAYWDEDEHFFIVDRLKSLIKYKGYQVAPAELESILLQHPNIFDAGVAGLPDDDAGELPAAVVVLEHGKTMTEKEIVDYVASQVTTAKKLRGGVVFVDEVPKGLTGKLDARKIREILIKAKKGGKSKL
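Purified P. pyralis luciferase (10nM final) with 10uM D-luciferin and 10uM ATP (Km levels) in 50mM Tris acetate pH 7.5, 10mM Mg acetate, 0.01% Tween-20, 0.05% BSA; qHTS 6-point titration, ~60 µM downward; luminescence read.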
NPC1 prom act: activates the NPC1 promoter; Potency, µM (titrated, usually from 9.22 µM), without a hit: at the top dose activation, most hits filed as activators; Huh7 NPC1 promoter luciferase reporter, 24 h; hit rate 2.4% among 320,000; further: % of control where 0% means no effect; nearly all actives have a fitted effect of over 60% in size
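Stable NPC1-promoter luciferase Huh7 line; cpd (DMSO) 24 h, 37 °C, 5% CO2; Amplite luciferase reagent 10 min RT; luminescence readout. qHTS format.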
ELG1 genotoxic: inducers of genotoxicity in HEK293T ELG1-luciferase cells; HEK293T ELG1-luciferase reporter, luminescence, 16 h; hit rate 1.3% among 330,000; Potency, µM (doses to about 46 µM), for the others: top-dose activity change, positive = activation, actives largely listed as activators; AID 504466; further: % of control where 0% means no effect; nearly all actives have a fitted effect of over 60% in size
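Screening used a luciferase reporter fused to human ELG1 in HEK293T cells. Luminescence was read on a CCD plate imager after 16 hr exposure and 30 min ONE-Glo incubation.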
Rab9 promoter act: activates the Rab9 promoter; Potency, µM (highest dose often 9.22 µM), inactives show top-dose activation, negative = inhibition, usual class: activators; Huh7 Rab9 promoter-luciferase reporter, luminescence, 24 h; hit rate 2.8% among 320,000; further: % of control where 0% means no effect; nearly all actives have a fitted effect of over 60% in size
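Luminescence from Amplite-detected luciferase (10 minutes, ambient) reports Rab9 promoter activation. Before that, stable Rab9-luciferase Huh7 cells (1500/well, reduced-serum OP-MEM I plus 10% FBS) were exposed to compound for 24 hours at 37C.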
Luc counter: Kinase-Glo luciferase inhibition (counter-screen); Potency, µM (titrated, usually from 38.3 µM), for inactives: at the highest dose activity change, negative = inhibition, actives largely listed as inhibitors; Q27757; Kinase-Glo luciferase, ATP luminescence, 8 min; hit rate 0.28% among 200,000; further: on the % scale 0 is the no-effect control and ±100 the full control effect; nearly all actives have a fitted effect of over 60% in size
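Substrate mix (final 50 mM imidazole pH 7.2, 50 mM KCl, 7 mM MgCl2, 10 uM ATP, 0.01% Tween 20, 0.05% BSA) plus pin-tool compound, then Kinase-Glo detection mix; 8 min ambient, luminescence read.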
SMN2 splice up: SMN2 splice variant enhancement | HEK293 SMN2-luciferase splicing reporter, luminescence, 30-36 h | hit rate 2.8% among 210,000 | Potency, µM (series often up to 46.1 µM), for the others: at the highest dose activity change, positive = activation, actives largely listed as activators; further: % of control where 0% means no effect; nearly all actives have a fitted effect of over 55% in size
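qHTS luciferase splicing reporter: luminescence rises when SMN2 exon 7 is included in transfected HEK293 cells. Compound exposure lasted 30-36 h at 37C, with 4.5 mM final sodium butyrate as control, followed by a ONE-Glo read.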
* marks the source's active call; other numbers are inactive results; [ ] = dose if it differs, or a comment. The call rests on the fitted dose curve; in most records, active means well fitted curve in the direction sought with a large enough effect; inconclusive means small, poorly fitted or top-dose-only effect, or another doubt; inactive means no such curve, though single readings can be large; an effect the other way counts as inactive or inconclusive. Potency means the concentration at half of the fitted maximal effect.

`CCC(Sc1ncnc2c1nnn2-c1ccc(F)cc1)C(=O)OC` (stereo not drawn) gave FLuc modulator 5.4µM*, NPC1 prom act inconclusive, ELG1 genotoxic inconclusive, Rab9 promoter act inconclusive, Luc counter -3% and SMN2 splice up 7%.
Screening COc1ccc(/C=N/NC(=O)c2cc3c(OC)ccc(OC)c3[nH]2)cc1O returned FLuc modulator 11µM*, NPC1 prom act -19%, ELG1 genotoxic -5% and Rab9 promoter act -6%.
`c1ccc(N/N=C(\Cc2nc3ccccc3[nH]2)c2ccccc2)cc1` gave FLuc modulator 7.6µM*, NPC1 prom act inconclusive, ELG1 genotoxic inconclusive, Rab9 promoter act 25%, Luc counter 0% and SMN2 splice up 13µM*.
For CN(C(=O)c1ccco1)c1nnc(-c2ccc(F)cc2)s1 the results were FLuc modulator 6.7µM*, NPC1 prom act 2.2µM*, ELG1 genotoxic inconclusive and Rab9 promoter act 3.2µM*.
For COc1ccc(NC(=O)CN(C)C(=O)c2cn(-c3ccccc3)nc2-c2cccs2)cc1 the results were FLuc modulator 17µM*, NPC1 prom act -2%, ELG1 genotoxic -25% and Rab9 promoter act -5%.
CC(C)c1ccc(NC(=O)c2cccc3c2C(=O)N(C2CCCCC2)C3)cc1 was read as FLuc modulator inconclusive and SMN2 splice up -6%.
`Brc1ccc(/C=N/Nc2ccccn2)cc1` gave FLuc modulator 6.7µM*, NPC1 prom act inconclusive, ELG1 genotoxic inconclusive, Rab9 promoter act 3.5µM* and Luc counter 0%.
For CC(C)(C)c1ccc(C(=O)Nc2sc3c(c2C(=O)O)CCC3)cc1 the results were FLuc modulator 11µM*, NPC1 prom act -15%, ELG1 genotoxic -6%, Rab9 promoter act -18% and Luc counter -1%.
O=C(NCc1cccs1)C(=O)NCC1OCCCN1S(=O)(=O)c1ccccc1 (stereo not drawn) was read as FLuc modulator 5%, NPC1 prom act -7%, ELG1 genotoxic -1%, Rab9 promoter act 0%, Luc counter -6% and SMN2 splice up 5.6µM*.
Screening COc1ccc(Cn2c(CO)cnc2SCc2ccc(C)cc2)cc1 returned FLuc modulator 17µM*.
For NC(=O)CSc1ncc2c(n1)-c1ccccc1N(Cc1ccc(F)cc1)S2(=O)=O the results were FLuc modulator 6%.
Screening CCCCOC(=O)Nc1ccc(C(N)=O)cc1 returned FLuc modulator 15µM*, NPC1 prom act inconclusive, ELG1 genotoxic 23µM*, Rab9 promoter act inconclusive, Luc counter -4% and SMN2 splice up inconclusive.
For O=C(NCc1cccc(F)c1)C1=Cc2cc(Br)ccc2OC1 the results were FLuc modulator -10%.
`CN1OC(COC(=O)c2ccccc2)CC1c1ccccc1` (stereo not drawn) gave FLuc modulator 6.7µM*, NPC1 prom act inconclusive, ELG1 genotoxic 3%, Rab9 promoter act 8%, Luc counter -4% and SMN2 splice up -13%.
For Cn1c2ccccc2c2cc(/C=N/NC(=O)c3cc(O)cc(O)c3)ccc21 the results were FLuc modulator 24µM*, NPC1 prom act 2%, ELG1 genotoxic 6% and Rab9 promoter act inconclusive.
`CCCC(=O)Nc1cc(C)c(NC(=O)c2ccccn2)cn1` gave FLuc modulator -19%, NPC1 prom act 24%, ELG1 genotoxic 4%, Rab9 promoter act inconclusive, Luc counter -9% and SMN2 splice up 8%.
`O=S(=O)(N/N=C\c1ccc(-c2ccccc2Cl)o1)c1ccccc1` gave FLuc modulator -7%, NPC1 prom act 2%, ELG1 genotoxic -2%, Rab9 promoter act -3%, Luc counter 6% and SMN2 splice up -53%.
`COC(=O)Cc1cc(=O)n(-c2ccccc2)[nH]1` gave FLuc modulator 2%, NPC1 prom act -1%, ELG1 genotoxic -3%, Rab9 promoter act 2%, Luc counter 2% and SMN2 splice up 25%.
Screening CSc1nncc(-c2ccccc2)n1 returned FLuc modulator -10%, NPC1 prom act -1%, ELG1 genotoxic 6%, Rab9 promoter act 13%, Luc counter -6% and SMN2 splice up 7%.
Screening Clc1ccc(-c2cn3cc(Cc4ccccc4)sc3n2)cc1 returned FLuc modulator 0.24µM* and SMN2 splice up 5.6µM*.
Screening COc1cccc(NC(=O)c2ccccc2-c2nc(-c3ccccc3)no2)c1 returned FLuc modulator inconclusive, NPC1 prom act 0%, ELG1 genotoxic 6%, Rab9 promoter act -1%, Luc counter -4% and SMN2 splice up -13%.
`Cc1ccc(OCCn2c(=S)[nH]c3c(N)ncnc32)cc1` gave FLuc modulator inconclusive, NPC1 prom act 0%, ELG1 genotoxic 4%, Rab9 promoter act 2%, Luc counter 2% and SMN2 splice up -8%.
Screening O=C(Nc1ccc2c(c1)OCO2)c1ccccc1 returned FLuc modulator 9.5µM*, NPC1 prom act 1.8µM*, ELG1 genotoxic inconclusive and Rab9 promoter act 1.1µM*.
`Cc1nc2cc(-c3ccccc3)nn2c(C)c1CCC(=O)NCc1cccc(Cl)c1` gave FLuc modulator -3% and SMN2 splice up 9%.
Screening Cc1cccc(-n2cnc3cc(C(=O)N4CCCCC4)ccc32)c1 returned FLuc modulator 24µM*, NPC1 prom act inconclusive, ELG1 genotoxic 20%, Rab9 promoter act inconclusive, Luc counter -5% and SMN2 splice up inconclusive.
`COc1cc(NC(=O)c2ccc(F)cc2)ccc1NC(=O)c1cc2ccccc2o1` gave FLuc modulator 3%, NPC1 prom act 0%, ELG1 genotoxic -10% and Rab9 promoter act 0%.
For O=C(/C=C/c1ccc2c(c1)OCO2)Nc1nc2ccccc2s1 the results were FLuc modulator 1.2µM*, NPC1 prom act 1.6µM*, ELG1 genotoxic 18µM*, Rab9 promoter act 0.79µM*, Luc counter -3% and SMN2 splice up 3.5µM*.
`CCOC(=O)N/N=C/c1cccc(Cl)c1Cl` gave FLuc modulator 21µM*, NPC1 prom act 17%, ELG1 genotoxic 11%, Rab9 promoter act 23%, Luc counter -1% and SMN2 splice up inconclusive.
Screening Cc1nn(C)c(Cl)c1/C=N/OC(=O)c1ccccc1 returned FLuc modulator 12µM*, NPC1 prom act -3%, ELG1 genotoxic 1%, Rab9 promoter act -2%, Luc counter -2% and SMN2 splice up 0%.
CC(C)(C)c1ccc(S(=O)(=O)CCc2ccccn2)cc1 was read as FLuc modulator 17µM*, NPC1 prom act inconclusive, ELG1 genotoxic 21µM*, Rab9 promoter act inconclusive, Luc counter 2% and SMN2 splice up 9%.

Assay outcomes (PubChem BioAssay)
